About 370 (0.13%) of roughly 290,000 compounds were called active. This is one part of a sample in which actives are shown more often than they occur. Potency and affinity values are given separately. Unmarked numbers belong to inactive results.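 The calls were made as follows: active = spots per cell inhibited over 60%, with over 100 cells counted and total cytoplasm intensity under 500,000; inconclusive = wells with under 100 cells, flagged as likely toxic; inactive = the rest.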

For 97 molecules, inhibition results are on record in PubChem BioAssay AID2013 (Sanford-Burnham Center for Chemical Genomics, 2009).

The target in this test is G-protein coupled receptor 55 (Homo sapiens) (UniProt Q9Y2T6). The test can be described thus: GPR55 antagonists blocking LPI-driven arrestin recruitment, primary screen, imaging, U2OS, beta-arrestin-GFP, LPI agonist (AID 2013).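 Also: U2OS cells stably carrying GPR55 and arrestin-GFP stimulated by 5 µM LPI near EC80; imaged beta-arrestin-GFP aggregate spots per cell after agonist stimulation; plate controls were LPI-stimulated DMSO wells for no effect and DMSO wells without LPI for full effect.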 The note with it: U2OS GPR55 beta-arrestin-GFP translocation imaging, LPI antagonism; at 10 µM; hits give high values. On the technique in general: Arrestin recruitment assays detect the binding of arrestin to an activated receptor.
Sequence of G-protein coupled receptor 55 (Homo sapiens) (Q9Y2T6 whole entry, looked up): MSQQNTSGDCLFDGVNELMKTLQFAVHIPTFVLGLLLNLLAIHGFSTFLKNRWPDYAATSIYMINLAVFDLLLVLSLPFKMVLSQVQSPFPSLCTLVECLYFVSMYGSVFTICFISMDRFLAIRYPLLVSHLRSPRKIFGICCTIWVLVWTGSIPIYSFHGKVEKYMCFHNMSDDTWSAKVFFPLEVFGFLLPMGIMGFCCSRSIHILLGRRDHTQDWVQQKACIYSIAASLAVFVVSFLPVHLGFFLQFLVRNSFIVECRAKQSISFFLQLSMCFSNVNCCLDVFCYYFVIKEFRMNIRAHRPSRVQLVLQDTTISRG
One may read the inhibition as the change of the read-out against control, counted positive when it falls. `NC(=S)Cc1nc2n(n1)Cc1ccccc1-2`: the inhibition is 5.2%.
To `COc1ccc(S(=O)(=O)n2nc(OC(=O)c3c(-c4ccccc4Cl)noc3C)cc2N)cc1` belongs -4.9%; to `COC(=O)c1[nH]c2ccccc2c1NC(=O)c1ccccc1[N+](=O)[O-]`, 12.4%; to `CCOC(=O)C1=C(c2ccccc2)NC(=O)NC1c1ccc(OC)cc1OC` (configuration not stated), 11.3%.
As to `Cn1nc(-c2ccccn2)nc2c(=O)n(C)c(=O)nc1-2`, the inhibition was 45.9%.
As for `O=C(N/N=C/c1ccc(O)cc1)c1cc(C23CC4CC(CC(C4)C2)C3)[nH]n1`, the inhibition was -6.9%.
For `Cc1ccc2nc3nc(NCC4CCCO4)c(C(=O)NC4CCCC4)cc3c(=O)n2c1` (configuration not stated), the inhibition is 0.8%.
To `CCn1c(SCC(N)=O)nc2c(c1=O)C1(CCCC1)Cc1ccccc1-2` belongs 1.3%; to `CC(=O)Oc1ccc(C(=O)Cc2ccccn2)c(O)c1`, 1%; to `CC(C(=O)Nc1ccccc1Oc1ccccc1)c1ccccc1` (configuration not stated), 83.2% (active).
As to `CC(C)(C)OC(=O)N1CCC(NC(=O)c2[nH]cnc2C(=O)N[C@@H](Cc2ccccc2)C(=O)OCc2ccccc2)CC1`, the inhibition is 41.8%.
With `COC(=O)c1cccc(NC(=O)CSc2nc3cccnc3n2C)c1`, the inhibition was 16.9%.
Take `C=CCN(C(=O)CNC(=O)c1ccco1)C(C(=O)NC1CCCCC1)c1ccccc1` (configuration not stated): the inhibition is -5.9%.
For the molecule `Clc1ccc(C(c2ccccc2)N2CCNCC2)cc1` (configuration not stated), the inhibition was 20%.
In the case of `CC(=O)C(Cl)C(=O)Nc1ccccc1` (configuration not stated), the inhibition is -8.1%.
As for `O=C1N=C(N2CCOCC2)S/C1=C\c1ccc(-c2ccccc2Cl)o1`, the inhibition was -0.9%.
`Cc1ccc(NC(=O)C(OC(=O)c2ccccc2Cl)c2ccccc2)cc1Cl` (configuration not stated): the inhibition is 13.2%.
The same measure for `COc1ccc(C2c3sc(=O)[nH]c3SC3C4CCC(C4)C23)cc1` (configuration not stated): 39.7%.
As for `CCN1CCN(C(c2cccc(OC)c2OC)c2nnnn2Cc2ccco2)CC1` (configuration not stated), the inhibition is -6.5%.
In the case of `CCC(C)c1ccc(S(=O)(=O)N2CCN(S(=O)(=O)c3ccc(NC(C)=O)cc3)CC2)cc1` (configuration not stated), the inhibition was 6.4%.
For the molecule `COc1cccc(-c2csc(N3CCN(Cc4ccccc4)CC3)n2)c1`, the inhibition is -6.9%.
Take `COc1ccc(-c2csc(-n3ncc(C(=O)O)c3C(F)(F)F)n2)cc1`: the inhibition was 0.6%.
On to `O=C(NCc1cccnc1)C(=O)Nc1ccc([N+](=O)[O-])cc1`, for which the inhibition is -2.9%.
As for `Cc1ccc2nc(N(CCCN(C)C)C(=O)CCc3ccccc3)sc2c1`, the inhibition is 29.6%.
Take `CCOC(=O)c1[nH]c2ccc(Cl)cc2c1NC(=O)/C=C/c1ccc2c(c1)OCO2`: the inhibition was -10.3%.
`COc1ccc(/C=C/c2nc3ccccc3n2C)cc1`: the inhibition was -8.1%.
Regarding `CN(C)CCCN(C(=O)CCc1ccccc1)c1nc2ccc(Cl)cc2s1`, the inhibition is 75.6% (active).
On to `COc1ccc(N=Nc2nc(-c3ccccc3)c(-c3ccccc3)[nH]2)cc1`, for which the inhibition was 19%.
Turning to `Cc1ccccc1NC(=O)CSC(N)=O`, the inhibition is 1.9%.
In the case of `O=C(NC(=S)Nc1ccccc1N1CCOCC1)c1ccc([N+](=O)[O-])cc1`, the inhibition was 5%.
Turning to `CN(C)CCCN(C(=O)CCc1ccccc1)c1nc2ccc(Br)cc2s1`, the inhibition is 44.7%.
To `CN1/C(=C\C(=O)CSc2nncn2C)C(C)(C)c2ccccc21` belongs -7.6%; to `C=CCN1C(=O)SC(Cc2cccc(OC)c2O)C1=O` (configuration not stated), -4.5%; to `O=C(O)CC/C(=N\NC(=O)CNC(=O)/C=C/c1ccccc1)c1ccccc1`, 2.6%.
For the molecule `COc1cc(C(=O)N2CCN(C(=O)c3cccc4ccccc34)CC2)cc(OC)c1OC`, the inhibition was 4.5%.
For the molecule `CC(C)(C)c1ccc(CN(Cc2ccco2)Cc2nnnn2C2CCCC2)cc1`, the inhibition is 19.2%.
As to `CCOc1ccc(N(CC(=O)Nc2ccc(C)c(F)c2)C2=NC3CS(=O)(=O)CC3S2)cc1` (configuration not stated), the inhibition is 2.9%.
The same measure for `COc1cc(NC(=O)c2cc(C)no2)cc(OC)c1OC`: 3.4%; for `Cn1c(=O)n(CCc2ccccc2)c(=O)c2c1nc1n2CCCN1c1ccccc1`: 8.1%; for `O=C(NC1CCN(S(=O)(=O)c2ccccc2F)CC1)c1cccnc1`: -8.1%.
As to `N#Cc1c(N)nc(SCC(=O)C23CC4CC(CC(C4)C2)C3)c(C#N)c1-c1ccc(Cl)cc1`, the inhibition was 0.2%.
To `O=C(NC12CC3CC(CC(C3)C1)C2)c1ccc([N+](=O)[O-])o1` belongs 1.3%; to `O=C(CCCn1c(=O)[nH]c2ccccc2c1=O)N1CCN(c2ccccn2)CC1`, 3.9%; to `CC(C)N1CCC(N2CCN(Cc3ccc(-c4ccc(Cl)cc4)o3)CC2CCO)CC1` (configuration not stated), 0.6%.
The same measure for `Cc1ccc(CN2CCN(/N=C/C(Br)=C\c3ccccc3)CC2)cc1`: -12%.
As to `Oc1oc(-c2ccc(Br)cc2)nc1C=Nc1ccc(Br)cn1`, the inhibition was -0.2%.
For the molecule `COc1ccc(-n2ncc3c(=O)n(CC(=O)Nc4ccc5c(c4)OCCO5)cnc32)cc1`, the inhibition was 0.6%.
To `COc1cccc(N(C(=O)c2cccs2)c2nc3ccccc3s2)c1` belongs 0.2%; to `CN(C)c1ccc(C(=O)OCC(=O)Nc2ccc(N3CCOCC3)cc2)cc1`, 0.2%; to `CCOC(=O)CC1C(=O)NCCN1S(=O)(=O)c1ccc(C)cc1` (configuration not stated), 6.6%.
In the case of `C=CC(=O)NCCCc1cc(C(C)(C)C)c(O)c(C(C)(C)C)c1`, the inhibition is 8.3%.
To `CCOc1ccc(CCNC(=O)c2ccc(CS(=O)Cc3ccc(Cl)cc3)o2)cc1OCC` (configuration not stated) belongs 13.4%; to `O=C1c2ccccc2C(=O)N1Cc1cc(-c2ccccc2)no1`, -7.7%; to `CCCCN1C(=O)/C(=C/C=C2\N(C)c3ccccc3C2(C)C)SC1=S`, 17.2%.
With `O=c1[nH]c2ccccc2nc1-c1ccccc1`, the inhibition is 5.1%.
As to `CCOc1ccc(CN2CCN(CC(O)Cn3c4ccccc4c4ccccc43)CC2)cc1` (configuration not stated), the inhibition was 79.4% (active).
On to `Nc1c2c(nn1-c1ccc(F)cc1)CSC2`, for which the inhibition is -2.1%.
To `C=CCn1c(SCC(=O)Nc2ccc(F)cc2F)nc2c([nH]c3ccccc32)c1=O` belongs -3.4%; to `O=C(Nc1ccccc1O)c1ccc2c(c1)C(=O)N(Cc1ccco1)C2=O`, 1.9%.
`CCN(CC(O)CON=C1c2ccccc2-c2ccccc21)S(=O)(=O)c1ccc(C)cc1` (configuration not stated): the inhibition is 89.1% (active).
Regarding `Cc1cccc(C(=O)N(CCc2ccccc2)Cc2ccccc2)c1[N+](=O)[O-]`, the inhibition is 14%.
As to `Cc1ccc(/C=C2/N=C(c3ccccc3)NNC2=O)cc1`, the inhibition was -5.1%.
Regarding `COCCn1c(SCC(=O)NC2CCCC2)nnc1-c1ccncc1`, the inhibition was 1.6%.
On to `COc1ccc(-n2ncc(C(=O)NC3CC3)c2C2CCN(C(=O)OC(C)(C)C)CC2)cc1`, for which the inhibition is 12.4%.
Consider `N=c1n(CC(=O)c2ccc([N+](=O)[O-])cc2)c2ccccc2n1Cc1ccccc1Cl`, for which the inhibition was 8.7%.
On to `O=c1c(-c2ccc(Cl)cc2)coc2c(CN3CCOCC3)c(O)ccc12`, for which the inhibition is -5.8%.
Turning to `Cc1nc(C(Cl)(Cl)Cl)nc2[nH]ccc(=O)c12`, the inhibition was 4.1%.
For `O=C(Nc1ccccc1)C(Cl)C(=O)c1ccccc1` (configuration not stated), the inhibition is 6.1%.
In the case of `COCCCNC(=O)c1ccccc1-c1cc(C)no1`, the inhibition was -3.6%.
In the case of `O=C(Cc1coc2ccc3ccccc3c12)NC1CCCc2ccccc21` (configuration not stated), the inhibition is -1.1%.
On to `CC1CC(N(C(=O)c2ccc(Cl)cc2)c2ccccc2)c2ccccc2N1C(=O)c1ccco1` (configuration not stated), for which the inhibition was 10.9%.
To `CCOC(=O)C1CCCN(S(=O)(=O)c2cc(Br)cc3c2N(C(=O)CC)CC3)C1` (configuration not stated) belongs -0.6%.
For `Clc1cccc(-c2cc3nc4c(c(N5CCNCC5)n3n2)CCCC4)c1`, the inhibition was 90.4% (active).
On to `COC(=O)C1=C(C)N(Cc2ccccc2)C(=NCc2cc(OC)c(OC)c(OC)c2)N[C@H]1c1cccc(F)c1`, for which the inhibition was 8.9%.
Turning to `CCn1c(Cn2nnc(-c3ccccc3)n2)nnc1SCC(=O)Nc1ccccc1`, the inhibition is -10.2%.
As for `COCCNC(=O)C(OC(=O)CC1Sc2ccccc2NC1=O)c1ccncc1` (configuration not stated), the inhibition was 1.2%.
Turning to `COC(=O)C1=C(C)N(Cc2ccccc2)C(=O)N[C@H]1c1ccccc1`, the inhibition was 58%.
As for `COc1ccc(-c2csc(Nc3ccc(S(N)(=O)=O)cc3)n2)cc1`, the inhibition was 4.6%.
For `Oc1ccc(-c2c(-c3ccsc3)sc3ccccc23)cc1`, the inhibition is 6.5%.
As for `CCc1ccccc1S(=O)(=O)Cc1ccc(C(=O)N2CCN(c3ccccn3)CC2)o1`, the inhibition is -4.8%.
Take `CCCCn1c(-c2nn(C)cc2Cl)n[nH]c1=S`: the inhibition is 2.5%.
`CC(c1ccccc1C(O)(c1ccccc1)c1ccccc1)N(C)C` (configuration not stated): the inhibition was 6.4%.
As for `CC1Cn2c(nc(=O)c3c2NCN(CCc2ccccc2)C3)S1` (configuration not stated), the inhibition was 3.9%.
For the molecule `CC1=CC(=C(C#N)C#N)C=C(C)N1CCN1CCN(C(=O)Nc2cccc(Cl)c2)CC1`, the inhibition was 3.5%.
`Cc1cc(Nc2ccc(F)cc2F)n2ncnc2n1`: the inhibition was -4.7%.
The same measure for `C1CCC(C23CC4CC(CC(C4)C2)C3)NC1` (configuration not stated): -4.6%.
As to `N=c1c2c(-c3ccccc3)c(-c3ccccc3)n(Cc3ccco3)c2ncn1Cc1ccco1`, the inhibition was 29.6%.
As for `CCOC(=O)c1cc(C#N)c(SC)nc1-c1ccccc1`, the inhibition is 18%.
In the case of `CCn1nc(C)c(/C=N/NC(=O)Cn2nnc(N)n2)c1C`, the inhibition is -1.9%.
Turning to `Cc1ccc(-c2ccc(/C=C3\SC(N4CCOCC4)=NC3=O)o2)cc1`, the inhibition was 16.2%.
On to `O=C(NCCN1CCNC1=O)C1CCC(=O)N(Cc2cccc(C(F)(F)F)c2)C1` (configuration not stated), for which the inhibition is -10.6%.
Consider `Clc1ccccc1OCCn1ccnc1`, for which the inhibition is 1.9%.
In the case of `COc1cccc(/C=N/NC(=O)c2cc(C34CC5CC(CC(C5)C3)C4)[nH]n2)c1`, the inhibition is 14.9%.
Turning to `Cc1ccccc1NC(=O)CCS(=O)(=O)c1cccc2nonc12`, the inhibition is 2.7%.
Regarding `CCOC(=O)c1cc2c(=O)n3cccc(C)c3nc2n(C)c1=N`, the inhibition was 4.1%.
Take `N#Cc1c(/N=C/c2ccccc2)oc(-c2ccccc2)c1-c1ccccc1`: the inhibition was -11.7%.
In the case of `CCOC(=O)c1c(CN(C)C)n(-c2ccc(C)cc2)c2cc(Br)c(O)cc12`, the inhibition was -0.7%.
